“And” between values parts separate entries of the source, which are not always exact repeats. Equal values may be shown once.
Assay: qHTS of Nrf2 Activators: Hit Validation in NQO-1 Induction Assay
Conditions: Hepa1c1c7 cells, NQO1 mRNA qPCR, 24 h; at 1 µM; active compounds read high;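 active = relative NQO1 transcription at 1 µM of 250% or more; inconclusive = relative NQO1 transcription between 200% and 250%; inactive = relative NQO1 transcription under 200%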
Excerpt: Many diseases have some form of oxidative stress injury and ties to inflammation, causing a host of problems for the patient. The antioxidant response element (ARE) plays an important role in alleviating the harmful effects of oxidative stress. The antioxidant response element (ARE) is a transcriptional regulatory element involved in the activation of genes coding for a number of antioxidant proteins and detoxifying enzymes. These enzymes work in concert to protect tissues from oxidative insults and chemical toxicities in human hepatocytes and immune cells. The protective effects of ARE activation are primarily triggered through Nrf2 (NF-E2-related factor) binding to and activating AREs. It is known that Nrf2 controls the production of over 250 antioxidant and detoxification proteins (Hu et al., 2006), thereby protecting tissues by increasing cellular antioxidant content and suppressing inflammatory signaling pathways. The transcription factor Nrf2 is a central link between oxidative chemicals, such as phenolic antioxidants and electrophilic compounds, and the activation of ARE. Nrf2 levels are constitutively low as a consequence of its interaction with Keap1, which targets its degradation (Zipper and Mulcahy, 2002). Electrophiles react with key cysteine residues in Keap1, releasing Nrf2 and allowing its translocation to the nucleus. Once within the nucleus, Nrf2 complexes with coactivators such as p300, and binds to the AREs to induce gene transcription of cytoprotective enzymes, resulting in the prevention of toxicity. Activation of Nrf2 protects tissues by increasing cellular antioxidant content and suppressing inflammatory signaling pathways. Identifying novel and potent Nrf2 activators by using the AREc32 cell line to detect ARE activation by small molecules will lead to the identification and development of probes to study protective pathways in multiple tissues. These specific probes are essential to study the ARE pathway, and eventually to determine whether this pathway does activate genes that could protect against a host of diseases, including cardiovascular diseases, obesity, diabetes, Alzheimer's, and Parkinson's disease. This project's aim is to identify novel and potent Nrf2 activators by using the AREc32 cell line to detect ARE activation by small molecules, which will lead to the identification and development of probes to study the ARE pathway. Compounds that were identified in the primary screen were tested in this secondary assay to assess whether a hit also activates Nrf2 transcription of the target gene NQO-1. NIH Chemical Genomics Center [NCGC] NIH Molecular Libraries Probe Centers Network [MLPCN] MLPCN Grant: DK081461 Assay Submitter (PI): Curtis Klaassen, University of Kansas Medical Center
Hepac1c7 cells were seeded into 24-well plates at a density of 30,000 cells/well in 1 mL complete media per well and cultured overnight to allow attachment. Cells were treated the next day with compounds (1 uM)or positive control for 24 h. Total RNA samples were then isolated by using RNAzol B reagent (Tel-Test, Inc., Friendswood, TX) according to the manufacturer's protocol. Total RNAs were reverse-transcribed into cDNA by High Capacity cDNA Archive Kits (Applied Biosystems, Foster City, CA) and the resulting cDNA was used for real-time PCR analysis using SYBR(R) Green PCR Master Mix in a 7900HT Fast Real-Time PCR System.

Relative NQO1 transcription, inactive:
CS(=O)(=O)c1nc(S(=O)(=O)c2ccc(Cl)cc2)c(N2CCOCC2)s1 129%
O=C(Nc1ncnc2sc3c(c12)CCC3)c1ccco1 175%
COC(=O)c1c(NC(=O)c2ccccc2)sc(C(N)=O)c1C 60%
COc1ccc(NC(=O)c2cc(-c3cccs3)on2)c(OC)c1 129%
COc1ccc(NC(=O)c2cc(-c3ccco3)on2)c(OC)c1 75%
Clc1ccc2c(NCc3ccccn3)ncnc2c1 83%
O=C(Nc1cccc2ncccc12)c1ccc(Cl)cc1 136%
Cc1nc(NCc2ccco2)nc2c1C(=O)CC(C)C2 (stereo not given) 175%
O=C(Nc1ncnc2sc3c(c12)CCCCC3)c1ccco1 163% and 137%
COc1ccccc1NC(=O)c1cc(Cl)nc2ccccc12 79%

— PubChem BioAssay AID652013 (National Center for Advancing Translational Sciences (NCATS), 2013)
